High-throughput results from PubChem BioAssay.
HT1080-NT tox = kills 2HG-producing HT-1080-NT fibrosarcoma cells. actives 1.6% (n = 360,000). Potency, µM (top dose mostly 46.1 µM), most hits filed as cytotoxic. AID 686970. HT-1080-NT fibrosarcoma viability, CellTiter-Glo ATP luminescence, 48 h;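 also: NT is the 2HG producing partner of a matched IDH1 knockdown line; nearly all actives have a fitted effect of over 55% in size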
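Luminescent CellTiter-Glo readout after 48 hours of compound exposure at 37 degrees C defined viability of HT-1080-NT cells. Activity was normalized to DMSO wells and cell-free media wells; concentration-response curves were fitted and assigned curve classes.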
HT1080 IDH1KD tx = kills HT-1080 cells with IDH1 knockdown; Potency, µM (titrated, usually from 46.1 µM), most hits filed as cytotoxic; AID 686971; HT-1080 IDH1 knockdown viability, ATP luminescence, 48 h; actives 2% (n = 360,000)
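CellTiter-Glo luminescence after 48 h compound exposure at 37 degrees C of IDH1-knockdown HT-1080 cells in 5% FBS RPMI. %Activity scaled between DMSO wells and cell-free media wells, with curves fitted and assigned curve classes.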
DT40 TDP1 CPT = DT40-hTDP1 cell growth loss with CPT; Potency, µM (top dose mostly 46.2 µM), most hits filed as inhibitors; AID 686979; chicken DT40 Tdp1-/-;hTDP1 cells + 20 nM CPT, ATP luminescence, 48 h; actives 12% (n = 420,000); also: nearly all actives have a fitted effect of over 55% in size
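Chicken DT40 Tdp1-/- cells complemented with human TDP1, 400 cells/well, exposed to compounds plus 20 nM camptothecin for at least 48 h at 37 C; viability read as ATP content by CellTiter-Glo luminescence.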
IL-1B inflam inh = inhibitors of inflammasome signaling (IL-1 beta secretion). THP-1 LPS/ATP IL-1B secretion, AlphaLISA, 16 h; stronger effect = lower value. actives 4.7% (n = 360,000). activity change, % at 57.5 µM; in the data active = activity change below about -50%; inconclusive = mostly about -30% to -49%
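Secreted IL-1B measured by AlphaLISA bead assay after 16 h compound exposure of THP-1 cells; compounds (final up to 57.5 uM) added 1 h before LPS (250 ng/mL) and ATP (1.25 mM) stimulation; lower signal means less secretion.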
DT40 TDP1 no CPT = qHTS for Inhibitors of human tyrosyl-DNA phosphodiesterase 1 (TDP1): qHTS in cells in absence of CPT | actives 15% (n = 420,000) | Potency, µM (doses to about 46.2 µM), actives largely listed as inhibitors | AID 686978, 2013 | DT40 Tdp1-/- hTDP1 cells, no CPT, ATP luminescence, 48 h; also: nearly all actives have a fitted effect of over 55% in size
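Growth of hTDP1-complemented DT40 Tdp1-knockout cells is measured by ATP luminescence after at least 48 hr compound exposure at 37 °C, with DMSO substituting for the 20 nM CPT used in the parallel screen.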
Large screens that a line does not name were inactive. This is a sample that favours compounds with a hit; in the whole collection about 19% have one here. Unless noted, calls follow the shape of the dose curve; as a rule, active = well fitted curve in the direction sought with a large enough effect; inconclusive = small, poorly fitted or top-dose-only effect, or another doubt; inactive = no such curve, though single readings can be large; an effect the other way counts as inactive or inconclusive.

COc1ccc(-c2noc(CCC(=O)NCCCN3CCN(c4ccc(F)cc4)CC3)n2)cc1	DT40 TDP1 CPT 18.4µM, DT40 TDP1 no CPT 18.4µM
CC(C)=N/N=C1/NC(=O)C(c2ccccc2)S1 (centres undefined)	DT40 TDP1 CPT inconclusive, DT40 TDP1 no CPT 16.4µM
Cc1cc(C)cc(NC(=O)CN2CCC(NC(=O)c3ccccc3F)CC2)c1	none
CCC(Sc1nc2ccsc2c(=O)n1-c1ccc(Cl)c(C)c1)C(=O)NCc1ccco1 (centres undefined)	DT40 TDP1 CPT inconclusive, IL-1B inflam inh -71, DT40 TDP1 no CPT inconclusive
NC(=S)N/N=C1\CC(c2ccc3c(c2)OCCCO3)Oc2ccc(F)cc21 (centres undefined)	HT1080-NT tox inconclusive, HT1080 IDH1KD tx inconclusive, DT40 TDP1 CPT 2.6µM, IL-1B inflam inh -71, DT40 TDP1 no CPT 4.6µM
Cc1ccc(-c2nnc(SCC(N)=O)nc2-c2ccc(C)cc2)cc1	DT40 TDP1 CPT inconclusive, DT40 TDP1 no CPT inconclusive
CC(=O)N1CCN(S(=O)(=O)c2cccc(C(=O)N3CCN(S(=O)(=O)c4c(C)c(C)cc(C)c4C)CC3)c2)CC1	DT40 TDP1 CPT inconclusive, DT40 TDP1 no CPT 21µM
CC1CC(Nc2ccccc2)c2ccccc2N1C(=O)c1ccco1 (centres undefined)	HT1080-NT tox inconclusive, HT1080 IDH1KD tx inconclusive, DT40 TDP1 CPT 23.1µM, DT40 TDP1 no CPT 14.6µM
N#Cc1cc(C(=O)c2cc(Br)ccc2O)cn(Cc2ccccc2)c1=O	HT1080-NT tox inconclusive, DT40 TDP1 CPT inconclusive, IL-1B inflam inh inconclusive, DT40 TDP1 no CPT 21µM
CCCNC(=O)c1cc(S(=O)(=O)N2CCc3ccccc32)ccc1F	HT1080 IDH1KD tx inconclusive, DT40 TDP1 CPT 5.2µM, DT40 TDP1 no CPT 15µM
CCOC(=O)CNC(=O)CSc1nnc(-c2ccccc2)c(-c2ccccc2)n1	HT1080 IDH1KD tx inconclusive
CCc1nc2c(OCC(=O)C(C)(C)C)cccn2c1N(C)C(=O)C(C)C	DT40 TDP1 CPT inconclusive
O=C(N1CCN(c2ccc(F)cc2)CC1)C1(c2cccs2)CCOCC1	DT40 TDP1 no CPT inconclusive
COCCNC(=O)C1CCN(C(=O)c2cc3sccc3n2Cc2ccc(F)cc2)CC1	DT40 TDP1 CPT inconclusive, DT40 TDP1 no CPT inconclusive
COc1ccc(NC(=O)c2cc3ccc(O)cc3o/c2=N\O)cc1	HT1080-NT tox inconclusive, HT1080 IDH1KD tx inconclusive, DT40 TDP1 CPT 4.1µM, IL-1B inflam inh inconclusive, DT40 TDP1 no CPT inconclusive
S=C(Nc1ccccc1Cl)Nc1ccc(Cl)cc1Cl	DT40 TDP1 no CPT inconclusive
CCN(c1ccccc1)S(=O)(=O)c1csc(C(N)=O)c1	DT40 TDP1 CPT inconclusive
Cc1cccc(-c2cc(C(=O)Nc3ccc4c(c3)OCCO4)c3ccccc3n2)c1	DT40 TDP1 CPT 29.1µM, DT40 TDP1 no CPT 13µM
O=C(Cc1ccc(Cl)cc1)Nc1ccccc1N1CCN(C(=O)c2ccccc2)CC1	DT40 TDP1 CPT inconclusive, IL-1B inflam inh inconclusive, DT40 TDP1 no CPT 21µM
CC1CCC(NC(=O)C2(C)Cc3ccccc3C(=O)N2Cc2ccccc2Cl)CC1 (centres undefined)	DT40 TDP1 CPT inconclusive, DT40 TDP1 no CPT 23µM (no result: HT1080-NT tox, HT1080 IDH1KD tx, IL-1B inflam inh)
Cc1ccc(S(=O)(=O)N2CCCCC2CCNC(=O)C(=O)Nc2ccccc2F)cc1 (centres undefined)	DT40 TDP1 CPT 6.51µM, DT40 TDP1 no CPT 5.8µM
COC(=O)[C@@]1(Cc2ccc(F)cc2)[C@H]2c3cc(C(=O)N(C)C)n(Cc4ccccc4)c3C[C@H]2CN1C(=O)c1ccccc1	HT1080-NT tox inconclusive, DT40 TDP1 CPT 5.2µM, DT40 TDP1 no CPT 21µM
Cc1ccc(CNc2ccc3nnc(-c4ccccc4)n3n2)cc1	DT40 TDP1 CPT 3.7µM, DT40 TDP1 no CPT 2.3µM
COc1ccc(N2CCN(CCS(=O)(=O)c3cc(Cl)ccc3Cl)CC2)cc1	DT40 TDP1 CPT inconclusive, DT40 TDP1 no CPT inconclusive
OCc1cn(-c2ccccc2)nc1-c1cc2ccccc2o1	DT40 TDP1 CPT inconclusive
O=c1c2ccccc2nc(-c2ccccc2)n1CCCN1CCOCC1	none
O=C(NCc1cccnc1)c1cc(-c2ccccc2)on1	DT40 TDP1 CPT inconclusive, DT40 TDP1 no CPT inconclusive
